Among the data in PubChem BioAssay (NCI) are growth values, retold here.

Molecules are shown by their SMILES. About 83,000 compounds went through this panel and 20% of them were active in at least one assay; those are over-represented in the sample as a whole.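 Note: values are percent growth. 100 is the growth of untreated cells, values between 100 and 0 indicate rising inhibition; between -100 and 0 indicates cell death.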 Active and inactive are the calls of the source.

The assay deals with COLO 205 colon. The assay can be described thus: NCI-60 one-dose screen, 48 h (100 = growth as untreated, 0 = no growth, -100 = all killed). The conditions noted are these: 10 µM unless noted. As for the experimental part:
Cells are grown in 96 well plates and exposed to the test compound for 48 hours. Compounds are tested at a single concentration, which is 10^-5 M for most compounds. The reported endpoint is percent growth (GI% or GIPRCNT), where numbers from 0 - 100% represent growth inhibition, and numbers from -100% - 0 represent cell death. For example, a value of 40 represents 60% growth inhibition. A value of 0 means no net growth occurred over the course of the experiment. A value of -40 indicates 40% of cells at the beginning of the experiment died by the end of the experiment. A value of -100 means all cells are dead at the end of the experiment.
NCI-60 Human Tumor Cell Lines Screen was performed using the standard one-dose NCI protocol, which is described in more detail at https://dtp.cancer.gov/discovery_development/nci-60/default.htm.
Compounds with GIPRCNT values below 10 were considered active. Activity score was based on GIPRCNT using the following formula: […]
Score is 0 for GIPRCNT values of 100 or above, 50 for GIPRCNT values of 0, and 100 for GIPRCNT values of -100.
Regarding `Cn1/c(=N/NC(N)=S)ccc2ccccc21`, the growth was 114% (inactive).
With `COc1cc(C2CC(c3cccc(Nc4ccncc4)c3)=NN2C(C)=O)cc(OC)c1OC` (stereo not given), the growth is 95% (inactive).
Take `Cc1nc2sc(C(=O)Nc3ccccc3)c(N)c2cc1C(=O)c1ccc(C(F)(F)F)cc1`: the growth is 104% (inactive).
As to `COc1cc(NCCCN(CC(C)C)C2CCCC2)c2ncccc2c1`, the growth is 65.1% (inactive).
The figure for `COc1ccc2c(c1)c(CC(=O)NCCOCCOCC(=O)Nc1ccc(OC)c(C(N)=O)c1O)c(C)n2C(=O)c1ccc(Cl)cc1` is 109% (inactive).
Consider `Nc1nnc2cc(Cl)ccc2n1`, for which the growth is 103% (inactive).
To `COc1ccc(C(=O)c2cc3c(N)c(C(=O)Nc4ccc(Br)cc4)sc3nc2C)cc1` belongs 85.9% (inactive); to `Cc1n[nH]c(C)c1-c1c(C)n[nH]c1C`, -21.6% (active); to `Cc1c(C(=O)NO)sc2ncnc(Nc3ccc(NC(=S)Nc4ccccc4)cc3)c12`, 113% (inactive).
The figure for `O=C1NC(=S)NC(=O)C1=Cc1cccc(C=C2C(=O)NC(=S)NC2=O)c1` is 113% (inactive).
To `O=S(=O)(NCCCNc1nccc(-c2c(-c3ccccc3)nc3occn23)n1)c1ccc(Cl)cc1` belongs 69.1% (inactive).
Turning to `Nc1nnc(C(=O)c2cnc3n(c2=O)CCCCC3)s1`, the growth was 118% (inactive).
As for `Nc1c(Cl)cc([N+](=O)[O-])cc1Br`, the growth was 118% (inactive).
To `O=C1Nc2ccccc2/C1=N/c1nc(-c2ccc(Cl)cc2)cs1` belongs 63.8% (inactive); to `COc1cc(Nc2cc(O)c3c(=O)cc(-c4ccccc4)oc3c2)cc(OC)c1`, 48.4% (inactive); to `C(=N\Nc1ncc(-c2cc3cc4c(cc3o2)OCO4)s1)/c1c[nH]c2ccccc12`, -28.8% (active).
The figure for `CCOC(=O)c1ccc(Nc2ccnc(SCC(=O)c3ccc(C#N)cc3)n2)cc1` is 70.8% (inactive); for `CCCCCCc1nc2nc(Cl)c(Cl)nc2[nH]1` it is 102% (inactive).
On to `CCCCCCCCCCCCCCCC(=O)OC[C@@]1(O)C[C@@]23CC[C@@H]4C(C)(C)[C@H](O)CC[C@@]4(C)[C@@H]2CC[C@H]1C3`, for which the growth was 115% (inactive).
To `FC(F)(F)Oc1cccc(-c2cc(NCCCCCCNc3cc(-c4cccc(OC(F)(F)F)c4)nc4ccc(N5CCCC5)cc34)c3cc(N4CCCC4)ccc3n2)c1` belongs -51.9% (active).
The figure for `NC(=O)c1cccc(-c2ccccc2N2CCCCC2)c1` is 121% (inactive); for `Clc1ccc(C2CC(c3cccc(Nc4ccncc4)c3)=NN2c2cc(Cl)cc(Cl)c2)cc1` (stereo not given) it is -58% (active); for `COc1cccc(NC(=O)c2cccc(-c3cc(=O)c4c(OC)c(OC)c(OC)cc4o3)c2)c1` it is 68.3% (inactive).
To `COc1ccc(-c2c[nH]c(C(=O)O)c2-c2cc(OC)c3c(c2OC)OCO3)cc1` belongs 102% (inactive); to `O=C(NCCc1ccccn1)OCc1nc2nc(Cl)nc(N3CCOCC3)c2[nH]1`, 17.2% (inactive); to `CCN(CC)CCCC(C)Nc1c2c(nc3ccc(OC)cc13)CCCC2` (stereo not given), 100% (inactive).
As to `C=C(C)[C@@H]1CC[C@]2(C(=O)O)CC[C@]3(C)[C@H](CC[C@@H]4[C@@]5(C)C[C@@H](CC#Cc6ccc(Br)cc6)C(=O)C(C)(C)[C@@H]5CC[C@]43C)[C@@H]12`, the growth was 69.1% (inactive).
To `O=CNc1cc(Cl)cc(Cl)c1` belongs 107% (inactive); to `Clc1ccc2c(c1)c(-c1ccccc1)nc1nncn12`, 115% (inactive).
To `COc1ccc(Nn2c(SCC(=O)Nc3nc(-c4ccc(Cl)cc4)cs3)nc(C)c2C)cc1` belongs 77.5% (inactive); to `CO[C@@H]1[C@H](N(C)C(=O)c2ccccc2)C[C@@H]2O[C@]1(C)n1c3ccccc3c3c4c(c5c6ccccc6n2c5c31)C(=O)NC4=O`, 2.3% (active).
To `COc1cc2nc(-c3ccc(C(F)(F)F)cc3)cc(OCCCN3CCCCC3)c2cc1OC` belongs 11.6% (inactive).
Regarding `Cc1cccc(Oc2ccc(Nc3ncnc4ccc(NC(=O)CN(C)C)cc34)cc2Cl)c1`, the growth is -15.8% (active).
The figure for `CN1CCN(C(=O)[C@]2(C)CC[C@]3(C)CC[C@]4(C)C(=CC(=O)[C@@H]5[C@@]6(C)CCC(=O)NC(C)(C)[C@@H]6CC[C@]54C)[C@@H]3C2)CC1` is 110% (inactive).
To `Cn1c(COC(=O)N2CCCCC2)nc2c(N3CCOCC3)nc(-c3ccccc3)nc21` belongs -60.2% (active).
To `NS(=O)(=O)c1cccc(NC(=O)C(=O)C2C(=O)Nc3ccccc32)c1` (stereo not given) belongs 123% (inactive); to `Fc1cc(C2=NNC(c3ccc[nH]3)C2)ccc1-n1ccc(C(F)(F)F)n1` (stereo not given), 109% (inactive); to `Clc1nc(Nc2ccccc2)nc(Nc2ccccc2)n1`, 108% (inactive).
Turning to `CC(=O)Nc1ccc(C(=O)Nc2cc(-c3ccccc3)ccc2N)cc1`, the growth is 35.5% (inactive).
To `COc1cccc(CCC(=O)c2cc3c(N)c(C(=O)Nc4ccccc4)sc3nc2C)c1` belongs 37.1% (inactive).
